18 compounds from PubChem BioAssay (Tox21) can be followed below.

Test [1] can be described thus: qHTS assay for small molecules that induce genotoxicity in human embryonic kidney cells expressing luciferase-tagged ATAD5 (AID 651632). Also: nearly all actives have a fitted effect of over 15% in size. Also: potency is read from the fitted curve at half-maximal effect. The conditions noted are these: HEK293T ATAD5-luciferase induction, 16 h; series mostly up to 83.3 µM. In outline:
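Increased luciferase signal from ATAD5-tagged reporter cells indicates DNA-damage-driven ATAD5 induction. HEK293T cells are treated for 16 hr at 37C before detection with Amplite.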
On the technique in general: Quantitative high-throughput screening tests each substance at several concentrations.

A short description of test [2]: qHTS assay for small molecules that induce genotoxicity in human embryonic kidney cells expressing luciferase-tagged ATAD5 - cell viability (AID 651634; calls by dose curve; also: nearly all actives have a fitted effect of over 25% in size). The following applies: HEK293T ATAD5-luc cells viability, CellTiter-Fluor, 15.5 h; series mostly up to 83.3 µM. The gist of the method:
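Cytotoxicity counterscreen in HEK293T cells bearing an ATAD5-luciferase reporter: live-cell protease activity measured by CellTiter-Fluor fluorescence after 15.5 hr compound exposure.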

Test [3] can be described thus: qHTS assay for small molecule disruptors of the mitochondrial membrane potential - cell viability (AID 720634; calls by dose curve;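 also: human HepG2 liver cancer cells; nearly all actives have a fitted effect of over 20% in size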). The conditions noted are these: HepG2 viability, ATP luminescence (CellTiter-Glo), 1 h; series mostly up to 83.2 µM. In outline:
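After overnight attachment at 37 C, HepG2 cells received compound or DMSO vehicle for 1 hr. Viability is then taken from ATP-driven luminescence following a 30 min room-temperature CellTiter-Glo step.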

Test [4] is described as follows: qHTS assay for small molecule disruptors of the mitochondrial membrane potential (AID 720635). Also: potency is read from the fitted curve at half-maximal effect. The conditions noted are these: HepG2 mitochondrial membrane potential, Mito-MPS dye ratio; series mostly up to 83.2 µM. The gist of the method: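 HepG2 cells (2,000/well) attached overnight at 37C, then took compound for 1 hr at 37C, 5% CO2. Mito-MPS dye was added for 30 min; fluorescence was read at 490/535 nm (monomers) and 540/590 nm (aggregates).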

A short description of test [5]: qHTS assay to test for compound auto fluorescence at 590 nm (red) in HepG2 cells (AID 720674). The following applies: HepG2 autofluorescence, red 540/590 nm, 1 h; series mostly up to 91.3 µM. The gist of the method:
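Rose Bengal sodium served as the red fluorophore standard. HepG2 monolayers (overnight attachment, MEM with 10% FBS) were exposed to test compounds for 1 hr at 37 C and read at Ex 540/Em 590 nm.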

The nature of test [6]: qHTS assay to test for compound auto fluorescence at 535 nm (green) in HepG2 cells (AID 720675). The following applies: green autofluorescence 485/535 nm, 1 h; series mostly up to 91.3 µM.
Test [7] is described as follows: qHTS assay to test for compound auto fluorescence at 460 nm (blue) in HEK293 cells (AID 720678). The following applies: blue autofluorescence 405/460 nm; series mostly up to 91.3 µM. The gist of the method: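 HEK293 cells (2,000/well, medium with 10% dialyzed FBS) attached 4-5 hr, then exposed to compound overnight at 37C, 5% CO2. Blue fluorescence read at 405/460 nm, with triamterene as reference fluorophore.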

Test [8] can be described thus: qHTS assay to test for compound auto fluorescence at 590 nm (red) in HEK293 cells (AID 720679). The following applies: red autofluorescence 540/590 nm; series mostly up to 91.3 µM. In outline:
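HEK293 cells (2,000/well, 10% dialyzed FBS) attached 4-5 hr, then dosed with compound or DMSO and incubated overnight at 37C, 5% CO2. Red fluorescence read at 540/590 nm, Rose Bengal sodium as reference fluorophore.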

Test [9] is described as follows: qHTS assay for small molecule agonists of the p53 signaling pathway - cell viability (AID 651633; calls by dose curve; also: nearly all actives have a fitted effect of over 30% in size; also: potency is read from the fitted curve at half-maximal effect). The following applies: p53RE-bla HCT-116 viability, ATP luminescence, 16 h; series mostly up to 83.3 µM. In outline:
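p53RE-bla cells, seeded at 4,000 per well and rested 5 h at 37 C/5% CO2, received compounds in DMSO for 16 h at 37 C. CellTiter-Glo was then added, and luminescence was read after 30 min at room temperature to gauge cytotoxicity.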

Test [10] can be described thus: qHTS assay for small molecule agonists of the p53 signaling pathway (AID 651631; calls by dose curve; also: nearly all actives have a fitted effect of over 15% in size). The conditions noted are these: HCT-116 p53RE-bla reporter, beta-lactamase FRET ratio, 16 h; series mostly up to 73.3 µM. In outline:
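HCT-116 cells carrying a stable p53 response element–beta-lactamase reporter were plated, rested 5 h at 37 °C, then exposed to compound in DMSO for 16 h at 37 °C; reporter activity was read as FRET substrate fluorescence after 2 h at room temperature.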

Where “and” joins values, the source holds several entries; their conditions need not be identical. Equal values may be shown once. Inconclusive results are not listed. Some structures have more than one record in an assay (separate samples or runs), and their calls can disagree. Calls of active or inactive are those of the source. Unless noted, calls follow the shape of the dose curve; as a rule, active = well fitted curve in the direction sought with a large enough effect in the repeat runs; inconclusive = weak or mixed curves; inactive = no such curve, though single readings can be large; an effect the other way counts as inactive or inconclusive.

In the case of `c1ccc2c(c1)ccc1ncccc12`, the Potency entry in [1], in test [2], in test [3], in test [5], in test [6] and in [8] was “inactive” throughout. Besides, the Potency in test [4] was 27.3 µM (active). The compound was classed as inactive in test [7].
In the case of `Cc1ccc(N)c([N+](=O)[O-])c1`, the Potency result in [1], in test [9], in [2], in [3] and in test [5] was “inactive” each time. In addition, the Potency in test [4] was 54.5 µM (active). In addition, in test [7], the call was inactive.
In the case of `Cc1ccc(/C(=C\CN2CCCC2)c2ccccn2)cc1`, the Potency entry in test [9], in [3], in test [4], in test [5], in [6] and in [8] was “inactive” each time. Also, in test [7], the outcome was inactive.
Regarding `CC(=O)O[C@]1(C(C)=O)CC[C@H]2[C@@H]3C=C(C)C4=CC(=O)CC[C@]4(C)[C@H]3CC[C@@]21C`, the Potency result in test [1], in test [9], in test [2], in [3], in test [5] and in [6] was “inactive” each time. In addition, the Potency result in [8] was “inactive”. Besides, the result in [7] was inactive.
Take `CCCCCCOCCOCCO`: the Potency entry in test [9], in test [2], in test [3], in test [4] and in test [5] was “inactive” each time. For the same compound, the compound was called inactive in test [7].
With `O=C(CCCN1CCC(O)(c2ccc(Cl)cc2)CC1)c1ccc(F)cc1`, the Potency entry in [10], in test [9], in test [3] and in test [5] was “inactive” in each case. Further, the result in test [7] was inactive.
For the compound `CC1(C)C(C=C(Cl)Cl)C1C(=O)OCc1cccc(Oc2ccccc2)c1` (stereo not drawn), the Potency result in test [1], in test [9], in test [2], in [3] and in test [5] was “inactive” each time. The Potency in test [4] was 30.6 µM (active). In test [7], the call was inactive.
For the compound `CC(=O)[C@H]1CC[C@H]2[C@@H]3CC=C4C[C@@H](O)CC[C@]4(C)[C@H]3CC[C@]12C`, the Potency result in [1], in test [9], in [2], in test [3], in test [5] and in test [6] was “inactive” in each case. In test [8], the Potency result was “inactive”. The compound was called inactive in test [7].
For `Nc1ccc2c(c1)C(=O)c1ccccc1C2=O`, the Potency was 4.77 µM (active) and 7.7 µM (active) in test [1]; 268 nM (active) and 386 nM (active) in [4]. The Potency entry in test [9], in test [2], in [3], in [5] and in test [8] was “inactive” each time. In [7], the outcome was inactive.
With `OCCNCCO`, the Potency result in test [1], in test [2], in test [3], in test [4], in test [5] and in [8] was “inactive” throughout. In addition, the Potency in test [9] is 19.3 µM (active) and inactive. In test [7], the outcome was inactive.
Take `O=C(O)COCCN1CCN(C(c2ccccc2)c2ccc(Cl)cc2)CC1` (stereo not drawn): the Potency entry in [1], in test [9], in test [2], in [3], in [5] and in test [8] was “inactive” in each case. In [7], the outcome was inactive.
As to `NCCN`, the Potency result in test [10], in test [9], in test [3], in test [5], in test [6] and in test [8] was “inactive” each time. The outcome in [7] was inactive.
`Oc1ccc(C(c2ccc(O)cc2)C(Cl)(Cl)Cl)cc1`: the Potency entry in [1], in test [2], in test [3], in test [5] and in test [6] was “inactive” each time. Also, the Potency in test [9] was 68.3 µM (active); in [4] it was 6.09 µM (active) and 6.86 µM (active). The result in test [7] was inactive.
For `C=C[C@H]1CN2CC[C@H]1C[C@H]2[C@H](O)c1ccnc2ccc(OC)cc12`, the Potency entry in test [1], in test [2], in test [3], in test [4], in test [5] and in [6] was “inactive” in each case. Further, the Potency result in test [8] is “inactive”. For the same compound, the result in [7] was inactive.
In the case of `C=C[C@H]1CN2CC[C@H]1C[C@@H]2[C@@H](O)c1ccnc2ccc(OC)cc12`, the Potency result in [1], in [2], in test [3], in [5], in [6] and in [8] was “inactive” throughout. Further, the call in [7] was inactive.
Turning to `OC[C@H]1O[C@@H]2O[C@H]3[C@H](O)[C@@H](O)[C@@H](O[C@H]4[C@H](O)[C@@H](O)[C@@H](O[C@H]5[C@H](O)[C@@H](O)[C@@H](O[C@H]6[C@H](O)[C@@H](O)[C@@H](O[C@H]7[C@H](O)[C@@H](O)[C@@H](O[C@H]1[C@H](O)[C@H]2O)O[C@@H]7CO)O[C@@H]6CO)O[C@@H]5CO)O[C@@H]4CO)O[C@@H]3CO`, the Potency entry in test [1], in test [9], in test [2], in [3], in test [4] and in [5] was “inactive” throughout. Moreover, in test [6], the Potency entry was “inactive”. For the same compound, in [7], the result was inactive.
For the compound `CC(C)[C@@H]1CC[C@@H](C)CC1=O`, the Potency entry in test [10], in test [9], in test [2], in test [3], in test [5] and in test [6] was “inactive” each time. In addition, in [8], the Potency entry was “inactive”. The compound was classed as inactive in test [7].
Take `NC[C@H](O)c1ccc(O)c(O)c1`: the Potency result in [1], in test [2], in [3], in test [4], in test [5] and in [6] was “inactive” in each case. The Potency result in [8] is “inactive”. Further, the compound was called inactive in test [7].
